This is a sample that favours compounds with a hit; in the whole collection about 3.1% have one here.
Tau FP inhib = qHTS for Inhibitors of Tau Fibril Formation, Fluorescence Polarization | 0.39% of 280,000 active | Potency, µM (doses to about 57.7 µM), inactives show top-dose activity, negative = inhibition, most hits filed as inhibitors | K18 P301L tau heparin fibrillization, Alexa594 FP, 6 h | Microtubule-associated protein tau (Homo sapiens), P10636; further: nearly all actives have a fitted effect of over 55% in size
Target sequence (P10636 561-689 P618L limits assumed): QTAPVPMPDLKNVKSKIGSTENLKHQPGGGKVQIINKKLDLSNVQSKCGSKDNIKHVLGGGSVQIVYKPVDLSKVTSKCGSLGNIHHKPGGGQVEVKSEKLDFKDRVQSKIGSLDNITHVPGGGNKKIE
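Heparin (20 uM) drove fibril formation of recombinant tau K18 P301L, 15 uM unlabeled with 0.24 uM Alexa 594 label, for 6 hr at 37 C in 100 mM sodium acetate pH 7. Fluorescence polarization (555/632 nm) read 1 hr after 30 uM ThT.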
Tau fibril ThT = qHTS for Inhibitors of Tau Fibril Formation, Thioflavin T Binding; 2.1% of 270,000 active; Microtubule-associated protein tau (Homo sapiens), P10636; recombinant tau K18 P301L, heparin-induced fibrillization, ThT fluorescence; Potency, µM (top dose mostly 57.4 µM), inactives show at the top dose activity, negative = inhibition, actives largely listed as inhibitors; further: nearly all actives have a fitted effect of over 55% in size
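Heparin-induced (20 uM) aggregation of recombinant human K18 P301L tau, 15 uM unlabeled with 0.24 uM labeled, pH 7 acetate buffer, 6 hr at 37 C with compound. Fibrils quantified by 30 uM ThT fluorescence after 1 hr ambient incubation.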
TRb SRC2 PPI = qHTS for Inhibitors of the Interaction of Thyroid Hormone Receptor and Steroid Receptor Coregulator 2; Thyroid hormone receptor beta (Homo sapiens), P10828; TRbeta-SRC2 peptide binding, fluorescence polarization; receptor liganded with 1 µM T3; Potency, µM (doses to about 106 µM), inactives show at the highest dose activity change, negative = inhibition, usual class: inhibitors; 0.065% of 280,000 active;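 further: plate controls were bound peptide for no effect and peptide without receptor for full effect; nearly all actives have a fitted effect of over 50% in size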
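Assay buffer: 20 mM Tris-HCl, 100 mM NaCl, 10% glycerol, 1 mM EDTA, 0.01% NP-40, 1 mM DTT, 1 uM T3, 5% DMSO; TRb LBD 0.6 uM, Texas Red SRC2 20 nM; FP after 5 hr.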
Tau fluor cs = Counterscreen qHTS for Inhibitors of Tau Fibril Formation, Fluorescence Polarization | tau K18 P301L (four-repeat tau fragment) Alexa594 fluorescence, heparin fibrillization | Potency, µM (doses to about 57.7 µM), inactives show top-dose activity change, negative = decrease | 0.93% of 280,000 active; further: nearly all actives have a fitted effect of over 55% in size
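Human K18 P301L tau (15 uM unlabeled plus 0.24 uM Alexa 594-labeled, final) in 100 mM sodium acetate pH 7 was mixed with compound and 20 uM heparin and incubated 6 hr at 37 C.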
TexasRed fluor = Total Fluorescence Counterscreen for Inhibitors of the Interaction of Thyroid Hormone Receptor and Steroid Receptor Coregulator 2; TRb/SRC2 Texas Red total fluorescence interference; Potency, µM (highest dose often 106 µM), inactives show at the top dose fluorescence change, negative = quenching; 0.29% of 280,000 active; AID 1479, 2009; active means well fitted curve in either direction with a large enough effect; inconclusive means small, poorly fitted or top-dose-only effect
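Human TRb ligand-binding domain at 0.6 uM with 20 nM Texas Red SRC2 peptide in Tris buffer containing 1 uM T3 and 5% DMSO, incubated with compound 5 h at ambient temperature. Total fluorescence (555/632 nm) calculated as parallel + 2 × perpendicular.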
An asterisk follows results filed as active; ? = inconclusive; . = no result given; [ ] = another dose, or the depositor's remark. Unless noted, the call rests on the fitted dose curve; in most records, active means well fitted curve in the direction sought with a large enough effect; inconclusive means small, poorly fitted or top-dose-only effect, or another doubt; inactive means no such curve, though single readings can be large; an effect the other way counts as inactive or inconclusive. Unless noted, on the % scale 0 is the no-effect control and ±100 the full control effect; potency means the concentration at half of the fitted maximal effect.

SMILES	Tau FP inhib	Tau fibril ThT	TRb SRC2 PPI	Tau fluor cs	TexasRed fluor
Cc1ccccc1-n1c(=O)c2ccccc2n2cnnc12	8%	4%	5%	-4%	4%
CC1CCCCN1C(=O)Cn1cc(C=O)c2ccccc21 (configuration not stated)	3%	3%	3%	4%	0%
NCCCS(=O)(=O)O	5%	-7%	-3%	-1%	-2%
CCCCCCCCCCCCCC(=O)OC	.	.	-4%[201 µM]	.	2%[201 µM]
COc1ccc(Nc2nc(-c3cccs3)nc3ccccc23)cc1	15%	?	9%	10µM*[quencher]	-4%
CCCCCCc1ccc(-c2ncc(N)cn2)cc1	7%	-20%	-2%	14µM*[quencher]	-1%
COc1ccc(C(=O)c2ccc(O)cc2)c(O)c1O	?	?	-6%	?	-6%
CCN(CC)C(=O)CSc1nc2ccccc2c(=O)n1-c1cccc(OC)c1	0%	-14%	-9%	-8%	-1%
Cc1nn(-c2ccccc2)c(N2CCCC2)c1/C=C1\N=C(c2ccc(F)cc2)OC1=O	3%	2%	-4%	-1%	-2%
CC(=O)c1ccc(Nc2nc3ccccc3nc2-n2nc(C)cc2C)cc1	?	1%	-5%	?	-2%
CC(=O)Nc1sc(N/N=C\c2ccc(O)cc2)nc1-c1cccs1	-9%	14µM*	2%	?	0%
COc1ccccc1Nc1c([N+](=O)[O-])cc(C)cc1[N+](=O)[O-]	1%	-20%	-1%	-27%	-1%
CCN1C(=O)/C(=C\C=C2/C=CC=CN2CC)SC1=S	?	14µM*	12%	-22%	6%
Cc1cc2ncn(/N=C/c3ccc([N+](=O)[O-])s3)c2cc1C	17%	?	-18%	?	1%
COC1(OC)N=C(NC(=O)Nc2ccccc2)C2(C#N)C(c3ccccc3)C12C#N (configuration not stated)	?	20µM*	-2%	-25%	2%
COc1ccc([N+](=O)[O-])cc1NC(=S)NC(C)=O	1%	-4%	-4%	4%	-3%
C=CCn1c(SCC(=O)NC2CCCC2)nc2scc(-c3ccco3)c2c1=O	?	28µM*	-3%	-19%	-19%
COc1cccc(-c2nnc3n2N=C(c2ccc(OC)cc2OC)CS3)c1	.	.	-5%	.	-1%
CCc1cc(-c2n[nH]c(C)c2-c2ccc3c(c2)OCCO3)c(O)cc1O	14%	?	0%	10µM*[quencher]	0%
CSCC[C@@H]1NC(=O)C/C=C\[C@@H](C)COC(=O)[C@@H](C)COC1=O	3%[11.6 µM]	-5%[11.5 µM]	-6%[11.2 µM]	-3%[11.6 µM]	0%[11.2 µM]
CN=CC1=C(O)CC(C)(C)CC1=O	0%	-3%	-16%	0%	-4%
CC(C)[C@@H](OCc1ccccc1)[C@H](C)/C=N\OC[C@@H](O)[C@@H]1O[C@@H]2OC(C)(C)O[C@@H]2[C@H]1O	-5%[11.6 µM]	-8%[11.5 µM]	-3%[11.2 µM]	-3%[11.6 µM]	-7%[11.2 µM]
Cc1cccc(Oc2cc(NC(=O)c3ccccc3)cc([N+](=O)[O-])c2)c1	-9%	0%	-5%	7.1µM*[quencher]	-8%
CCc1cccc2c1NC1(CCCC1)CC2C (configuration not stated)	-10%	?	28µM*	-22%	?
Cc1cc(-c2nsc(=O)o2)c(S(C)(=O)=O)s1	?	32µM*	-9%	-13%	-1%
COc1cccc(-c2nc(NCC3CCCO3)c3ccccc3n2)c1O (configuration not stated)	19%	?	4%	20µM*[quencher]	-8%
Cc1ccc(CCNC(=O)c2c[nH]c3ccc(S(=O)(=O)Nc4cccc(C(F)(F)F)c4)cc3c2=O)cc1	7.9µM*	?	0%	?	-1%

Bioassay records: PubChem BioAssay, National Center for Advancing Translational Sciences (NCATS)
